In PubChem BioAssay (NCI):
The panel holds about 83,000 compounds, 20% with a hit somewhere; the sample as a whole holds those more often.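 Method: cells in 96-well plates; compound added at one concentration; 48 h incubation; percent growth measured; values under 10 scored active.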 Values without a mark were called inactive. Calls of active or inactive are those of the source.

Tests used:
Test in all cases: NCI-60 one-dose screen, 48 h (100 = growth as untreated, 0 = no growth, -100 = all killed)
Settings in all cases: 10 µM
[1] = system: NCI-H23 lung
[2] = system: NCI-H226 lung
[3] = system: HOP-62 NSCLC
[4] = system: NCI-H460 lung
[5] = system: HOP-92 NSCLC
[6] = system: NCI-H522 lung
[7] = system: A549/ATCC NSCLC
[8] = system: 786-0 renal
[9] = system: COLO 205 colon
[10] = system: DU-145 prostate
[11] = system: K-562 leukemia
[12] = system: MALME-3M melanoma
[13] = system: MDA-MB-231 breast
[14] = system: RXF 393 renal
[15] = system: SF-268 CNS
[16] = system: SF-295 CNS
[17] = system: SF-539 CNS
[18] = system: UACC-257 melanoma
[19] = system: M14 melanoma

Compound | growth [1] | growth [2] | growth [3] | growth [4] | growth [5] | growth [6] | growth [7] | growth [8] | growth [9] | growth [10] | growth [11] | growth [12] | growth [13] | growth [14] | growth [15] | growth [16] | growth [17] | growth [18] | growth [19]
COc1cc(C2C(C#N)=C(N)Oc3cc(O)ccc32)cc(OC)c1OC (centres undefined) | 30.7% | 68.4% | 53.2% | 9.65% (active) | 49.7% | 1.54% (active) | 21.4% | 40.6% | 8.35% (active) | 11.1% | 9.12% (active) | 43.5% | 36.1% | -9.12% (active) | 50.4% | 0.55% (active) | 4.64% (active) | 64.2% | -15.6% (active)
Cc1nn(-c2ccc(-c3ccc(OC(F)(F)F)cc3)cc2)c2nc(Cc3ccccc3)nc(N)c12 | 64.9% | 42.5% | 45.9% | 3.39% (active) | 59% | 73.7% | 16.7% | 5.79% (active) | 65.2% | 75.5% | 63.7% | 83.8% | 48.3% | 77.9% | 54.3% | 47.7% | 80.3% | 78.8% | 69%
Cc1ccc(NCCN(C)CC(C)O)c2c(=O)c3ccccc3sc12 (centres undefined) | 57.4% | 66.1% | 48% | 15.6% | 32.4% | 44.4% | 21.6% | 40.5% | -43.3% (active) | 47.4% | 0.188% (active) | 34.6% | 36.9% | 24.8% | 56.6% | 53.3% | 53.2% | 45.9% | -49% (active)
O=C(CCCSc1nc(-c2ccc(Cl)cc2)cc(-c2ccc(Cl)cc2)n1)NO | 13.2% | 2.42% (active) | 15.4% | 0.534% (active) | 28% | 6% (active) | 10.2% | 6.25% (active) | 9.44% (active) | 15.1% | 5.07% (active) | 2.37% (active) | 14.6% | -15.3% (active) | 11.6% | -4.84% (active) | -23% (active) | 13.2% | -15.5% (active)
O=C(CCCSc1nc(-c2ccccc2)cc(-c2ccc(Cl)cc2)n1)NO | 9.38% (active) | 10.6% | 12.5% | -9.81% (active) | 32.9% | 7.31% (active) | 5.6% (active) | 9.83% (active) | 10.1% | 14.2% | 8.59% (active) | 4.49% (active) | 17.7% | -19.2% (active) | 14.3% | 4.46% (active) | -27.2% (active) | 8.34% (active) | 5.54% (active)
O=C(N/N=C/c1ccc(Cl)cc1)c1ccc(Cc2n[nH]c(=O)c3cccnc23)cc1 | 90.6% | 96.1% | 97.3% | 109% | 95.2% | 89% | 103% | 101% | 104% | 112% | 106% | 93.2% | 102% | 91.2% | 98.6% | 101% | 89.7% | 97.1% | 99.6%
O=C(Nc1cc(Cl)cc2c1-c1ccc(Cl)cc1C2O)C(Cl)Cl (centres undefined) | 79.5% | 55% | 83.3% | 35.9% | 77.1% | 84.2% | 74.5% | 98.4% | 94.2% | 60.1% | 81.9% | 105% | 74.4% | 63.8% | 91.9% | 83.4% | 84.2% | 89.8% | 85.3%
O=C(CN(C1CCCCC1)C1CCCCC1)Nc1ccc(S(=O)(=O)c2ccc(NC(=O)CN(C3CCCCC3)C3CCCCC3)cc2)cc1 | -36.6% (active) | 0.397% (active) | -21.4% (active) | -9.66% (active) | -86.7% (active) | -74.4% (active) | 2.61% (active) | -82.7% (active) | -70.6% (active) | -47.9% (active) | -29.8% (active) | -67.4% (active) | -49.4% (active) | -61.4% (active) | -7.58% (active) | 14.4% | -89.9% (active) | -17.9% (active) | -59.4% (active)
O=C(O)c1cc([N+](=O)[O-])ccc1Oc1ccccc1 | 101% | 98.6% | 101% | 105% | 65.8% | 97.1% | 99.7% | 104% | 104% | 104% | 116% | 81.3% | 97.3% | 107% | 97.3% | 101% | 94.6% | 96.8% | 106%
O=C(Nc1ccc(F)cc1)c1cc2ccccc2cc1O | 61.8% | 74.2% | 78.7% | 80.5% | 2.82% (active) | 56.5% | 75.8% | 93.5% | 95.5% | 85.7% | 45.6% | 72% | 66.7% | 94.6% | 87.3% | 90.7% | 84% | 58.1% | 88.4%
O=C(Cn1cc(CO)nn1)Nc1nc2ccccc2s1 | 101% | 103% | 101% | 106% | 106% | 93.7% | 97.2% | 103% | 111% | 113% | 94.8% | 93.8% | 100% | 112% | 99% | 106% | 95% | 104% | 94.7%
CC(=O)Nc1ccc2c(c1)C(=O)c1cccc(C(=O)O)c1-2 | 104% | 95.5% | 98.9% | 98.1% | 96.6% | 108% | 97.6% | 105% | 114% | 116% | 115% | 148% | 112% | 109% | 104% | 100% | 106% | 105% | 107%
CN(C)CCCSc1ccccc1NC1=C(Cl)C(=O)C(Nc2ccccc2SCCCN(C)C)=C(Cl)C1=O | -43.4% (active) | 93.5% | 118% | 103% | 79% | -78.2% (active) | 101% | 42.9% | 17.9% | 87.4% | -18.8% (active) | -28.8% (active) | 44.9% | 45.8% | 43.7% | 101% | 42.8% | 85% | 94.7%
O=C(CCc1nnc2sc(-c3cc(O)c(O)c(O)c3)nn12)c1nc2ccccc2[nH]1 | 88.9% | 89.9% | 105% | 105% | 69.4% | 98.3% | 108% | 107% | 114% | 112% | 8.3% (active) | 103% | 102% | 115% | 113% | 82.8% | 80% | 110% | 105%
Cc1ccc2nc(Cl)c(-c3nc4ccccc4o3)cc2c1 | 77.6% | 90.7% | 92.7% | 106% | 83% | 90.3% | 99.6% | 99.5% | 89.5% | 103% | 80.7% | 86.9% | 91.4% | 102% | 87.9% | 105% | 99.2% | 108% | 106%
CC(=O)OC/C=C(/C)C[P+](c1ccccc1)(c1ccccc1)c1ccccc1 | 80.1% | 66% | 65.6% | 40.3% | 64.3% | 74.6% | 64.6% | 74.5% | 48.3% | 58.3% | 28.4% | 61.7% | 75.2% | 98% | 76.7% | 41.6% | 64.2% | 69.7% | 46.6%
